This experiment deals with Serine protease Rv3671c (Mycobacterium tuberculosis (strain ATCC 25618 / H37Rv)) (UniProt P9WHR9). As to the kind of experiment: M. tuberculosis Rv3671c protease inhibition confirmation – biochemical, fluorescence polarization, M. tuberculosis H37Rv (AID 2761). To be noted: at 5.96 µM; active compounds read high.

For two molecules, inhibition results are on record in PubChem BioAssay AID2761 (The Scripps Research Institute Molecular Screening Center, 2010).

The other results are listed elsewhere or left out. Active and inactive are the calls of the source. Rule as the data show it: active = inhibition above about 38%; inactive = the rest.

Chain of Serine protease Rv3671c (Mycobacterium tuberculosis (strain ATCC 25618 / H37Rv)) (P9WHR9 whole entry, looked up): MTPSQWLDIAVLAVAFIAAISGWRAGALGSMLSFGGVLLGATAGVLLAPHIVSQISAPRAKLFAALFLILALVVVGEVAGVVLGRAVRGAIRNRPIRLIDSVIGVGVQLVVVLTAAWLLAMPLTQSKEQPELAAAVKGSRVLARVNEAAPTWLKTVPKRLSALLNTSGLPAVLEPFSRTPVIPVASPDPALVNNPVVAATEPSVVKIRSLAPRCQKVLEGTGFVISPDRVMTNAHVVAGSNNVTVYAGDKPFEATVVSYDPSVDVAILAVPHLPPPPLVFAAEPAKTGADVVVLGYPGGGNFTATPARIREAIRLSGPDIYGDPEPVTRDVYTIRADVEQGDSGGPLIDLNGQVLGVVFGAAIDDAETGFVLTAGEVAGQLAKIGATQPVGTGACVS

What is called inhibition is the drop in the measured response relative to a control, in per cent. In the case of `COCCOC(=O)c1sc(=S)n(CCOC)c1N`, the inhibition was 28.9% (inactive).

In the case of `c1ccc2[nH]c(-c3nc4ccccc4[nH]3)nc2c1`, the inhibition was 66.6% (active).
